Activity change, negative = inhibition and Potency data for 18 molecules are collected here from PubChem BioAssay (NCATS).

Molecules are shown by their SMILES. Inconclusive results are not listed. Entries that show only a call come without a potency. Values without a mark were called inactive. Active and inactive are the calls of the source. Unless noted, calls follow the shape of the dose curve; as a rule, active = well fitted inhibition curve with a large enough effect; inconclusive = small, poorly fitted or top-dose-only effect; inactive = flat fitted curve, though single readings scatter. *1 amine or outer side, *2 acyl side, *3 side chain or, on linkers, in order; H or OH if unused. Where a SMILES comes first, the peptide text is derived from it. Side-chain parts run from the residue outwards. [ ]: non-standard residue; d: D form. The star is where a group is joined. Ethylenediamine = C(CN[*:2])N[*:1]; Hyp = O=C(O)[C@@H]1C[C@@H](O)CN1; Phg = N[C@H](C(=O)O)c1ccccc1; CO = O=C([*:1])[*:2]; Bn = c1ccc(C*)cc1

Assay [1] in a line: AP1 Signaling Pathway (AID 357; active = well fitted curve in either direction with a large enough effect, not every such curve was filed as active;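 also: ME-180 reporter cells stimulated with EGF at its EC50 level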). To be noted: ME-180 (cervical carcinoma) AP-1-bla reporter, EGF-induced, beta-lactamase ratio, 5 h; at 7.69 µM (top of the series) unless noted. An outline of the steps: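 A ratiometric CCF4 readout (405 nm excitation; 460 and 530 nm emission) quantified AP-1-driven beta-lactamase in ME-180 cells after 5 h with compound and EC50 EGF; AC50 values were derived for activators and inhibitors.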

Assay [2] concerns the target 3',5'-cyclic-AMP phosphodiesterase 4B (Homo sapiens) (UniProt Q07343). Kind of assay: qHTS Assay for Inhibitors of PDE-IV (AID 607; active = well fitted activation curve with a large enough effect in the main read-out, with a control signal flat, not every such curve was filed as active). An outline of the steps: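 ACTOne HEK293 cells carry a modified cAMP-gated CNG channel and express endogenous PDE4; plated 1000 cells/well, compounds up to 22.9 uM final. Membrane-potential dye fluorescence (ex 535/em 590) was read; parental cells received 10 uM forskolin + 100 uM RO 20-1724.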
On the technique in general: qHTS replaces the single test concentration by a dilution series.

Assay [3] addresses Dual specificity protein kinase CLK4 (Homo sapiens) (UniProt Q9HAZ1). The assay is described as follows: qHTS Assay for Inhibitors of CDC-like Kinase 4 (ADP-FP Assay) (AID 1795).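 Also: recombinant human CLK4 phosphorylating RS repeat peptide at 1 µM ATP; nearly all actives have a fitted effect of over 60% in size.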 The method, boiled down: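 Kinase activity was followed as ADP output, converted from fluorescence polarization with a calibration curve. Reactions ran one hour at low ATP (1 uM) with RS peptide substrate.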

The target in assay [4] is Glutathione peroxidase 1 (Homo sapiens) (UniProt P07203). Kind of assay: Primary qHTS Assay for Inhibitors of Recombinant Selenoprotein Glutathione Peroxidase 1 (GPX1) (AID 1845191). Also: nearly all actives have a fitted effect of over 65% in size. The method, boiled down: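 GR-coupled readout: NADPH consumption tracked by fluorescence, ex 340/em 450 nm, at t=0 and after 15 min at RT. Final mix 10 nM GPX1, 1 mM GSH, 0.5 mM CHP, 0.5 mM NADPH, 100 nM GR, 0.01% BSA, following 30 min enzyme–compound preincubation.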
Glutathione peroxidase 1 (Homo sapiens), sequence (P07203 whole entry, looked up): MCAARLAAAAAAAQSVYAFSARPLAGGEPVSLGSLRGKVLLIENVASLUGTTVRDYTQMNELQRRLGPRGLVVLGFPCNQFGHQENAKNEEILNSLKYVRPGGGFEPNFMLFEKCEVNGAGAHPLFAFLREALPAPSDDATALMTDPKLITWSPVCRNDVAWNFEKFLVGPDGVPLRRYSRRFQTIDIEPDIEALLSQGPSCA

Assay [5] has as its target Phospholipid hydroperoxide glutathione peroxidase GPX4 (Homo sapiens) (UniProt P36969). The assay is described as follows: Primary qHTS Assay for Inhibitors of Recombinant Selenoprotein Glutathione Peroxidase 4 (GPX4) (AID 1845192). Also: nearly all actives have a fitted effect of over 65% in size. Also: potency is read from the fitted curve at half-maximal effect. An outline of the steps: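 Steps: GPX4 plus compound, 30 min RT; add GR/GSH/NADPH master mix; start with cumene hydroperoxide; read 340/450 nm fluorescence at 0 and 15 min. Finals were 200 nM GPX4, 1 mM GSH, 0.5 mM CHP, 0.5 mM NADPH, 100 nM GR.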

Phospholipid hydroperoxide glutathione peroxidase GPX4 (Homo sapiens), sequence (P36969 whole entry, looked up): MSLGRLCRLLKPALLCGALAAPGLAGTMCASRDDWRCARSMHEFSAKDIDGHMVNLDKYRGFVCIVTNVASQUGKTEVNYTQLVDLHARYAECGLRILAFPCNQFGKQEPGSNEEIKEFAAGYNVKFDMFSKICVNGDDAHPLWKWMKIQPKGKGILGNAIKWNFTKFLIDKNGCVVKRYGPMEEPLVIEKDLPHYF
3',5'-cyclic-AMP phosphodiesterase 4B (Homo sapiens), sequence (Q07343 whole entry, looked up): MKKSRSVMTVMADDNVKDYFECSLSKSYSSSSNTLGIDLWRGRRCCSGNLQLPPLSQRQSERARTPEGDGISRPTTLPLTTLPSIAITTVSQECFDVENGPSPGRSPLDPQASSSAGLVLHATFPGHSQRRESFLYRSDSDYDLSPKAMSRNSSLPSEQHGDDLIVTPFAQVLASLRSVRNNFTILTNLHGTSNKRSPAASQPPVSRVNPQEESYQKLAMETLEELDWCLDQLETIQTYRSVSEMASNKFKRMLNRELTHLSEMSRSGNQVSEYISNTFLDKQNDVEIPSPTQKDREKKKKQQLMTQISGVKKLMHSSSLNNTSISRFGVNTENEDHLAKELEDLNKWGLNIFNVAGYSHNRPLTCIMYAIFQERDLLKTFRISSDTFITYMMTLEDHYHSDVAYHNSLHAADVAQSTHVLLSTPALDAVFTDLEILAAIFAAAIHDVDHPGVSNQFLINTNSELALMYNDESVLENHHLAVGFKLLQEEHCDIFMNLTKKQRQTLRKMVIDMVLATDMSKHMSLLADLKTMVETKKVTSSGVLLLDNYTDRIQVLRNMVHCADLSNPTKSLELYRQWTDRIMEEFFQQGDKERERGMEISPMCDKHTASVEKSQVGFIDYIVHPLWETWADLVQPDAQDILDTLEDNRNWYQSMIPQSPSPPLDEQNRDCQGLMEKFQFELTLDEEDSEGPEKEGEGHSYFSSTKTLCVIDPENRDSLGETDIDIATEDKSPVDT
Dual specificity protein kinase CLK4 (Homo sapiens), sequence (Q9HAZ1 whole entry, looked up): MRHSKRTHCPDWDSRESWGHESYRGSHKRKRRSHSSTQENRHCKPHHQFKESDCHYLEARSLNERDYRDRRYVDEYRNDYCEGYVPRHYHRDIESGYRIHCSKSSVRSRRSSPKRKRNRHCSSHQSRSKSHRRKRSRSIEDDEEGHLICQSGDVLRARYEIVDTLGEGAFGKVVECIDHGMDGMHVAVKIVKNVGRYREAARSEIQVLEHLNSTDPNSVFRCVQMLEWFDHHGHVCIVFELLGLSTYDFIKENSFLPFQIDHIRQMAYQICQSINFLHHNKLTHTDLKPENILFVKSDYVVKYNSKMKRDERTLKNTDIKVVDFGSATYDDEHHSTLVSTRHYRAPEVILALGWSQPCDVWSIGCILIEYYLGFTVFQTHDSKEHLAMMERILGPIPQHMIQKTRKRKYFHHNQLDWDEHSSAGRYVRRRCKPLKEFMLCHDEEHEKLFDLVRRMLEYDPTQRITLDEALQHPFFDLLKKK

For `COc1ccc2[nH]cc(CCNc3nc(-c4c(C)noc4C)nc4ccccc34)c2c1`, the activity change, negative = inhibition in assay [1] was -24.6%. In addition, the Potency entry in assay [2] and in assay [3] was “inactive” throughout.
In the case of `NCCCC[C@@H]1NC(=O)[C@@H](Cc2c[nH]c3ccccc23)NC(=O)[C@H](c2ccccc2)NC(=O)[C@@H]2C[C@@H](OC(=O)NCCN)CN2C(=O)[C@H](Cc2ccccc2)NC(=O)[C@H](Cc2ccc(OCc3ccccc3)cc2)NC1=O` (cyclo([Hyp]([CO-Ethylenediamine])[Phg][dW]KY(Bn)F)), the Potency result in assay [4] and in assay [5] was “inactive” each time.
With `COc1cc(/C=C\C(=O)N2CCN(CC(=O)N3CCCC3)CC2)cc(OC)c1OC`, the Potency result in assay [4] and in assay [5] was “inactive” throughout.
In the case of `C=Cc1c(C)c2cc3nc(c(CC(=O)N[C@@H](CC(=O)O)C(=O)O)c4nc(cc5[nH]c(cc1[nH]2)c(C)c5CC)C(C)=C4C(=O)O)[C@@H](CCC(=O)O)[C@@H]3C`, the Potency entry in assay [4] and in assay [5] was “inactive” each time.
Regarding `CN(CCCCCCN(C)C(=O)Oc1ccc[n+](C)c1)C(=O)Oc1ccc[n+](C)c1`, the Potency result in assay [4] and in assay [5] was “inactive” throughout.
In the case of `COC(=S)NCCn1c([N+](=O)[O-])cnc1C`, the Potency entry in assay [4] and in assay [5] was “inactive” throughout.
Turning to `CSCCNc1nc(SCCC(F)(F)F)nc2c1ncn2[C@@H]1O[C@H](COP(=O)(O)OP(=O)(O)C(Cl)(Cl)P(=O)(O)O)[C@@H](O)[C@H]1O`, the Potency entry in assay [4] and in assay [5] was “inactive” in each case.
As for `Cc1cc(C#N)cc(C)c1Oc1nc(Nc2ccc(C#N)cc2)nc(N)c1Br`, the Potency result in assay [4] and in assay [5] was “inactive” throughout.
In the case of `CCN(CC)CCS(=O)(=O)[C@@H]1CCN2C(=O)c3coc(n3)CC(=O)C[C@H](O)/C=C(C)/C=C/CNC(=O)/C=C/[C@@H](C)[C@@H](C(C)C)OC(=O)[C@@H]12`, the Potency result in assay [4] is “inactive”. For the same molecule, the Potency in assay [5] is 6.31 µM (active).
On the same counts, the results for `CCCCCCCCCCCC(=O)OCN1C(=O)CCc2ccc(OCCCCN3CCN(c4cccc(Cl)c4Cl)CC3)cc21` are “inactive” and “inactive”.
On the same counts, the results for `CC(C)OC(=O)[C@H](C)N[P@@](=O)(OC[C@H]1O[C@@H](n2ccc(=O)[nH]c2=O)[C@](C)(F)[C@@H]1O)Oc1ccccc1` are “inactive” and “inactive”.
`CC(=O)OCC(=O)[C@@]1(O)[C@H](C)C[C@H]2[C@@H]3C[C@H](F)C4=CC(=O)C=C[C@]4(C)[C@@]3(F)[C@@H](O)C[C@@]21C`: the Potency entry in assay [4] and in assay [5] was “inactive” in each case.
With `C=C1CC[C@H](O)C/C1=C\C=C1/CCC[C@]2(C)[C@@H]([C@H](C)CC[C@H](O)C(C)(C)O)CC[C@@H]12`, in assay [4], the Potency result is “inactive”. For the same molecule, the Potency in assay [5] was 14.1 µM (active).
On the same counts, the results for `CC(OC(=O)NCC1(CC(=O)O)CCCCC1)OC(=O)C(C)C` (configuration not stated) are “inactive” and “inactive”.
On the same counts, the results for `C[C@H](Cc1cc2c(c(C(N)=O)c1)N(CCCO)CC2)NCCOc1ccccc1OCC(F)(F)F` are “inactive” and “inactive”.
In the case of `CN(C)CC(=O)O`, the Potency entry in assay [4] and in assay [5] was “inactive” each time.
For `CC1(C)S[C@@H]2[C@H](NC(=O)[C@H](NC(=O)N3CCNC3=O)c3ccccc3)C(=O)N2C1C(=O)O` (some centres not stated), the Potency result in assay [4] and in assay [5] was “inactive” in each case.
As to `Cc1ncc([N+](=O)[O-])n1CCOC(=O)c1ccccc1`, the Potency entry in assay [4] and in assay [5] was “inactive” in each case.
